These results are taken from publication PMC4336329 (PLoS ONE, 2015).

Structures are written as SMILES. About 14,000 (4.5%) of roughly 310,000 compounds showed an effect of 50% or more. Effects have a minus sign here. Shown is part of a subset that was picked to be rich in strong results.
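Note: peak tail current of the secondary pulse compared with the same well before compound.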

Chain of human ether-à-go-go-related gene (hERG) potassium channel (Q12809 whole entry, looked up): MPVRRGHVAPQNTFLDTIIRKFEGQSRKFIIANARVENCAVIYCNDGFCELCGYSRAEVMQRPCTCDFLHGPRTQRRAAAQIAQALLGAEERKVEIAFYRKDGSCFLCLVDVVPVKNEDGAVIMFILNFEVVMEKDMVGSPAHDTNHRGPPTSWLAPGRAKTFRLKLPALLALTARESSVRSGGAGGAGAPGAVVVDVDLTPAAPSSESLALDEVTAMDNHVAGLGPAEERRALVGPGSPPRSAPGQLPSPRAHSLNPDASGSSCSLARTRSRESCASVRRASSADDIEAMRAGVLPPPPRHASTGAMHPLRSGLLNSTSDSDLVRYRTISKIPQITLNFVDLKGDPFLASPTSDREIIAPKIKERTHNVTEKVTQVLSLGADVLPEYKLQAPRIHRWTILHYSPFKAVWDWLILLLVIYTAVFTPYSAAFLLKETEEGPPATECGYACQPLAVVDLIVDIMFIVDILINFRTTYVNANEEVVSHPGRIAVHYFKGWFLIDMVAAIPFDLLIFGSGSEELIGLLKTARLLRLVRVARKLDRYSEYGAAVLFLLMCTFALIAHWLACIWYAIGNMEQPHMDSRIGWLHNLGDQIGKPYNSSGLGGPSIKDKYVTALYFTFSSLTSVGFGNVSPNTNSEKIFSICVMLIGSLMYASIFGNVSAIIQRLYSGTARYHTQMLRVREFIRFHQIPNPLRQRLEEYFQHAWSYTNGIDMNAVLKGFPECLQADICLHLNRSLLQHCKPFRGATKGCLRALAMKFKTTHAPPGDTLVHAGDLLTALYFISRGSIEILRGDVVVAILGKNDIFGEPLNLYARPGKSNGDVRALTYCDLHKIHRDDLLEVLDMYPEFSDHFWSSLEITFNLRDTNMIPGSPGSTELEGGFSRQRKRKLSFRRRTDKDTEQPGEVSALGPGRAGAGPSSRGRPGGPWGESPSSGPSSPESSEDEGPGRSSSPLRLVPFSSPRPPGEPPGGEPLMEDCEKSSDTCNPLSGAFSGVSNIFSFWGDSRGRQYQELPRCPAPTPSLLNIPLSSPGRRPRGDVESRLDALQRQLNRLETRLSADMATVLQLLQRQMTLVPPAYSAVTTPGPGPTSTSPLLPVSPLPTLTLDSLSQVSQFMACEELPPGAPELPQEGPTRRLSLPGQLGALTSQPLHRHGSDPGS

The test concerns the target human ether-à-go-go-related gene (hERG) potassium channel (human, UniProt Q12809). The test is described as follows: primary screen, population patch clamp on CHO cells stably expressing hERG; higher = less effect of the substance.
In the case of `CC1(OC(=O)C2CCCC2)C(=O)C=C2C=C(c3ccsc3)N(C3CCCCC3)C=C2C1=O` (centres unmarked), the “hERG current change (%, negative = inhibition) at 10uM” value came out at -15.8%.

With `Cc1cc(Nc2nn(C)c(N)c2C#N)ccc1F`, the “hERG current change (%, negative = inhibition) at 10uM” value is reported as -14.8%. Turning to `Cc1cc(C)nc(/N=C(\N)Nc2ccc(SC(F)F)cc2)n1`, the “hERG current change (%, negative = inhibition) at 10uM” value is reported as -74.7%. As for `Cc1cccc(NC(=O)CNC(=O)Cc2ccc(S(=O)(=O)N3CCOCC3)s2)c1C`, the figure is 5.91%.

Regarding `CC(NC(=O)c1ccccc1F)c1nnc(SCC(=O)NC2=NCCS2)n1C` (centres unmarked), the “hERG current change (%, negative = inhibition) at 10uM” value is given as 22.3%. In the case of `CSc1cccc(N2CC(C(=O)NCCN3C(=O)S/C(=C\c4cccnc4)C3=O)CC2=O)c1` (centres unmarked), the “hERG current change (%, negative = inhibition) at 10uM” value is given as -68.3%. As for `COc1ccc(NC(=O)CSc2nc3ccccc3c(=O)n2CCNC(C)=O)cc1`, the figure is -73.6%. As for `COc1ccccc1NC(=O)C(C)OC(=O)c1cccc(-n2cnnn2)c1` (centres unmarked), the figure is -35.2%; as for `O=C1CC2(CCN(C(=O)c3ccc(Cl)cc3)CC2)Oc2ccccc21`, -87.8%; as for `CCOC(=O)c1c[nH]c2c(C)cc(C)cc2c1=O`, -0.349%. The figure for `CC(=O)N1CCCN(Cc2cn(-c3ccc(C)cc3)nc2-c2cccc(C)c2)CC1` is -43%; for `CCO[C@@H]1OC(C(=O)NCc2nc3ccccc3[nH]2)=C[C@H](c2ccc(C(F)(F)F)cc2)[C@H]1CCCO` it is -3.34%.

Take `COC(=O)c1ccc2c(C)c(C(C)(C)O)[nH]c2c1`: the “hERG current change (%, negative = inhibition) at 10uM” value is on record as 10.3%. Consider `Cc1ccc(CN2CCN(Cc3ccccc3)C(CCO)C2)s1` (centres unmarked), for which the “hERG current change (%, negative = inhibition) at 10uM” value is given as -62.8%. Take `CCOc1ccccc1NC(=O)COC(=O)C(Cc1ccccc1)NC(=O)c1ccco1` (centres unmarked): the “hERG current change (%, negative = inhibition) at 10uM” value was -8.33%. With `COc1ccc2nc3oc(C(=O)N4CCC5(CC4)OCCO5)cc3cc2c1`, the “hERG current change (%, negative = inhibition) at 10uM” value was -16.5%. As for `COCCN1C(=O)C(=O)/C(=C(/O)c2ccc(S(=O)(=O)N3CCCCC3)cc2)C1c1ccc(OC)c(OC)c1` (centres unmarked), the figure is 8.21%; as for `O=C(CN1C(=O)c2ccccc2S1(=O)=O)N1CCN(c2ccc(F)cc2)CC1`, -7.37%. Consider `O=C(CN(Cc1ccccc1)S(=O)(=O)c1ccccc1)NC1CC1`, for which the “hERG current change (%, negative = inhibition) at 10uM” value is -3.03%. Take `COc1ccc(C(CNC(=O)C(CCSC)NC(=O)c2ccccc2Cl)N2CCOCC2)cc1` (centres unmarked): the “hERG current change (%, negative = inhibition) at 10uM” value is recorded as -8.2%. Consider `COc1ccc(CCN(C)Cc2ccc(OC)c(OCc3ccccc3)c2)cc1OC`, for which the “hERG current change (%, negative = inhibition) at 10uM” value was -81.6%. For the compound `COc1ccc(NC(=O)CN2CCCC2)cc1`, the “hERG current change (%, negative = inhibition) at 10uM” value is reported as 15.7%. As for `Cl.O=C(OCC1CCCN2CCCCC12)c1ccc2c(c1)OCO2` (centres unmarked), the figure is -22.8%; as for `CS(=O)(=O)N(CC(O)CON=C1c2ccccc2-c2ccccc21)c1ccc(F)cc1` (centres unmarked), 8.83%; as for `CCCCN(CC)S(=O)(=O)c1ccc2c(c1)CCCN2C(C)=O`, -43.3%. For the compound `CCOC(=O)c1cc(S(=O)(=O)N(C)Cc2ccccc2)cn1C`, the “hERG current change (%, negative = inhibition) at 10uM” value is listed as -11.7%. For the compound `Cc1cccn2c(=O)c(/C=C(\C#N)C(=O)NCc3ccco3)c(N3CCCCCC3)nc12`, the “hERG current change (%, negative = inhibition) at 10uM” value was -36.5%. The figure for `CCc1nc(N2CCNCC2)c(C#N)c2c1CSC(C)(C)C2` is 2.02%; for `S=C(Nc1ccccc1)Nc1nccs1` it is 24.4%. In the case of `Cl.Fc1ccccc1COc1ccc(Br)cc1CNCc1ccncc1`, the “hERG current change (%, negative = inhibition) at 10uM” value was -70.2%. Consider `Cl.O[Si](CCCN1CCCCC1)(c1ccc(F)cc1)C1CCCCC1` (centres unmarked), for which the “hERG current change (%, negative = inhibition) at 10uM” value is recorded as -54.3%. As for `CC(C)C[C@H](NC(=O)c1nc[nH]c1C(=O)NCc1ccccc1)C(=O)OCc1ccccc1`, the “hERG current change (%, negative = inhibition) at 10uM” value is on record as -7.88%. Take `O=C(COc1ccc(Br)cc1)N1CCN(c2ccc([N+](=O)[O-])c(N3CCCCC3)c2)CC1`: the “hERG current change (%, negative = inhibition) at 10uM” value is reported as -14.1%. On to `CCN(c1ccc(OC)cc1)S(=O)(=O)c1ccc2c(c1)CC(C)N2C(=O)C1CC1` (centres unmarked), for which the “hERG current change (%, negative = inhibition) at 10uM” value was 19.5%. `COCc1[nH]nc2c1C(c1ccccc1F)C(C#N)=C(N)O2` (centres unmarked): the “hERG current change (%, negative = inhibition) at 10uM” value is listed as 11%. Turning to `CCOC(=O)c1c(OCCO)nn(-c2ccccc2)c1N`, the “hERG current change (%, negative = inhibition) at 10uM” value came out at 14.1%. For the compound `COc1ccc(NC(=O)c2ccc(S(=O)(=O)N3CCOCC3)o2)cc1`, the “hERG current change (%, negative = inhibition) at 10uM” value stood at 0.458%.

For `CCN(CC)CCCOC(=O)C(c1ccccc1)c1ccccc1.Cl`, the “hERG current change (%, negative = inhibition) at 10uM” value is given as -56.5%. For the compound `COc1cccc(N2CC(C(=O)Nc3nnc(SCC(=O)N4CCOCC4)s3)CC2=O)c1` (centres unmarked), the “hERG current change (%, negative = inhibition) at 10uM” value is given as 18.1%. Consider `Cc1ccc(OC(C)C(=O)Nc2ccccc2C(=O)N2CCN(C)CC2)cc1` (centres unmarked), for which the “hERG current change (%, negative = inhibition) at 10uM” value amounted to -5.11%. In the case of `CC(=O)c1c(C)[nH]c(C(=O)NCCC2=CCCCC2)c1C`, the “hERG current change (%, negative = inhibition) at 10uM” value is recorded as 4.77%.
